Assay [1] is described as follows: AP1 Signaling Pathway (AID 357).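 Further: ME-180 reporter cells stimulated with EGF at its EC50 level; on the % scale 0 is the no-effect control and ±100 the full control effect.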 In outline: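 First, ME-180 AP-1-bla cells were cultured overnight at 37 °C in low-serum Opti-MEM. Next, titrated compounds with EC50 EGF were incubated 5 hours. Finally, CCF4 was added for 2.5 hours and the 460/530 nm ratio recorded.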
Assay [2] in a line: Stat Signaling Pathway (AID 446).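 Further: ME-180 cervical cancer cells given 40 pM IL-6 alongside compound; SIE-controlled beta-lactamase reporter measured as 460/530 nm FRET emission ratio; on the % scale 0 is the no-effect control and ±100 the full control effect.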 In outline:
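ME-180 cells carrying a SIE-driven beta-lactamase reporter are stimulated with 40 pM IL-6 for 5 h at 37C in the presence of compound. The 460/530 nm FRET substrate ratio is read after 2.5 h at RT. Data are normalised to 300 pM IL-6 and to 125 nM JAK inhibitor controls.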

Assay [3] deals with Glucocorticoid receptor (Homo sapiens) (UniProt P04150). As to the kind of experiment: GR-EFC Redistribution (AID 451; calls by dose curve; further: potency means the concentration at half of the fitted maximal effect). The settings on record: CHO-K1 GR-EFC translocation, beta-gal luminescence, 2 h. In outline: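 CHO-K1 cells stably expressing nuclear-localized β-gal enzyme acceptor and GR fused C-terminally to the enzyme donor fragment; ligand-driven nuclear translocation restores β-gal by complementation. Compounds titrated up to 46 uM final, 2 h at 37 °C; luminescence read.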
Sequence of Glucocorticoid receptor (Homo sapiens) (P04150 whole entry, looked up, the tested form may be a part): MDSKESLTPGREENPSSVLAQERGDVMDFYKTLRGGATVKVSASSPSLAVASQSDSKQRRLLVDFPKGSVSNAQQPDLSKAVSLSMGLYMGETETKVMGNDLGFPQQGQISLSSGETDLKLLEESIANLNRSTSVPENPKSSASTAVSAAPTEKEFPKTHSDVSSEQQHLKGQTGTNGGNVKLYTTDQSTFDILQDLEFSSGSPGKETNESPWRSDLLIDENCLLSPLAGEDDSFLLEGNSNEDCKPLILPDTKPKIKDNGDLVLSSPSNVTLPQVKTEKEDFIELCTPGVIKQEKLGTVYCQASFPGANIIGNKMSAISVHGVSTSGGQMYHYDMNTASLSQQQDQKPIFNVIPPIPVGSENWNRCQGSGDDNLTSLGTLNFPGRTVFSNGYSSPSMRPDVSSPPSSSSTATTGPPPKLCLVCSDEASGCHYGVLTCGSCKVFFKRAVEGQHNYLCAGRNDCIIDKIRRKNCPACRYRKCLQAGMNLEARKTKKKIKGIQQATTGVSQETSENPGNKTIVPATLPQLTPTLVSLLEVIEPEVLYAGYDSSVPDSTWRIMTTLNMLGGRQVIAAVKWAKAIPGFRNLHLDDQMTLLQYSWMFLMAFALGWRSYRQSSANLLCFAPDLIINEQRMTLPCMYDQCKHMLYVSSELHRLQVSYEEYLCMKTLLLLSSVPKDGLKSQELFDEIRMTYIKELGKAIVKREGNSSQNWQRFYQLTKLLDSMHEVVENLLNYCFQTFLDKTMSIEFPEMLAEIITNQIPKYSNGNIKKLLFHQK

The target in assay [4] is Mitogen-activated protein kinase 10 (Mus musculus) (UniProt Q61831). As to the kind of experiment: JNK3 AlphaScreen Assay (AID 530).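 Further: kinase came from lysate of stimulated human HepG2 cells; signal reports phosphorylation of biotinylated GST-cJun 1-79 at Ser73 with 10 µM ATP; on the % scale 0 is the no-effect control and ±100 the full control effect.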 In outline: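 Inhibitors reduce antibody binding to phosphorylated biotin-cJun, lowering AlphaScreen luminescence. Lysates from HepG2 cells pre-activated by IL-1beta plus TNF-alpha supplied JNK3; compounds were titrated.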
(In Alpha technology, singlet oxygen from a donor bead excites a nearby acceptor bead.)

Assay [5] deals with 3',5'-cyclic-AMP phosphodiesterase 4B (Homo sapiens) (UniProt Q07343). Briefly: qHTS Assay for Inhibitors of PDE-IV (AID 607; active means well fitted activation curve with a large enough effect in the main read-out, with a control signal flat, not every such curve was filed as active; further: % of control where 0% means no effect). In outline:
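HEK293 ACTOne cells with CNG channel (1000/well), endogenous PDE4; membrane potential dye, compounds up to 22.9 uM final. Fluorescence Ex 535/Em 590; RO 20-1724 (100 uM final) as reference.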
For orientation: qHTS replaces the single test concentration by a dilution series.

The nature of assay [6]: qHTS Assay for Lipid Storage Modulators (AID 1519; calls by dose curve). The settings on record: Drosophila S3 cells, BODIPY lipid droplet/cell ratio, laser cytometry, cells loaded with oleic acid. In outline:
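Cells seeded at 5,000 per well were treated with compounds over a concentration series and loaded with oleic acid (400 uM, as added). Lipid droplet fluorescence (488 nm excitation, 500-530 nm channel) was read by laser-scanning cytometry and normalized to 20 uM Triacsin C.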

A short description of assay [7]: NFAT Signaling Pathway (AID 444).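 Further: carbachol stimulus at about its EC50 of 1 µM final; on the % scale 0 is the no-effect control and ±100 the full control effect.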 The settings on record: Jurkat NFAT-bla M1, carbachol, beta-lactamase ratio, 5 h. In outline: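 Jurkat cells carrying an NFAT-driven β-lactamase reporter and co-transfected muscarinic M1 receptor were treated with compound plus carbachol (1 uM final, an EC50 level) for 5 h at 37 °C. CCF4 loading followed for 1 h at RT; 460/530 nm ratio gave %activity.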

The target of assay [8] is Cytochrome P450 1A2 (Homo sapiens) (UniProt P05177). As to the kind of experiment: p450-cyp1a2 (AID 410; calls by dose curve; further: potency means the concentration at half of the fitted maximal effect;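 on activity change, negative = inhibition: -100% = full effect of reference inhibitor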). An outline of the steps:
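Luminescent readout of luciferin formed from Luciferin-ME by human CYP1A2; data normalized against complete inhibition by 57 uM furafylline. Enzyme 20nM, substrate 100uM at Km, 100mM KPO4 buffer, 60 min reaction at room temperature.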

The target in assay [9] is Glucocorticoid receptor (Homo sapiens) (UniProt P04150). Briefly: GR-GFP Redistribution (AID 450;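 active means compounds whose dose series gives a full or clear partial fitted curve of increased nuclear translocation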; further: potency means the concentration at half of the fitted maximal effect). To be noted: U2OS GR-GFP nuclear translocation, laser cytometry, 2 h.
Assay [10] addresses Ubiquitin carboxyl-terminal hydrolase 1 (Homo sapiens) (UniProt O94782). As to the kind of experiment: Inhibitors of USP1/UAF1: Pilot qHTS (AID 504865; active means well fitted inhibition curve with a large enough effect;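 further: rhodamine fluorescence freed from ubiquitin-rhodamine substrate followed over time; top concentration of the series differs between compounds; on the % scale 0 is the no-effect control and ±100 the full control effect; nearly all actives have a fitted effect of over 35% in size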). In outline: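 Kinetic fluorescence assay: 1nM USP1/UAF1, 15 min compound preincubation, then 150nM Ub-Rho; 480/540 nm.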
Assay [11] concerns the target Luciferin 4-monooxygenase (Photinus pyralis) (UniProt P08659). As to the kind of experiment: Biochemical firefly luciferase enzyme assay for NPC (AID 624030; active means well fitted inhibition curve with a large enough effect;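 further: purified P. pyralis luciferase at 10 nM with luciferin and ATP substrate; 0% = DMSO and -100% = full luciferase inhibition by PTC124 control; nearly all actives have a fitted effect of over 70% in size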). An outline of the steps:
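Counter-screen for direct inhibition of the luciferase enzyme by approved-drug library compounds, run at 10 nM enzyme in 50 mM Tris acetate (final). Luminescence was read within 5 min of enzyme-buffer addition and normalized to PTC124 versus DMSO (0%).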

Assay [12] is described as follows: qHTS profiling for inhibitors of Plasmodium falciparum proliferation (AID 504749; active means well fitted inhibition curve with a large enough effect;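 further: 0% = DMSO vehicle and full inhibition = artemisinin control; nearly all actives have a fitted effect of over 60% in size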). To be noted: P. falciparum in erythrocytes, SYBR Green DNA, 72 h, at 28.7 µM (top of the series). In outline:
(§1)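 Parasite proliferation within erythrocytes, 72 h exposure. Endpoint: SYBR Green I fluorescence after overnight lysis at room temperature. Controls: 0.29 uM artemisinin, DMSO.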

In a further assay the test system is 3D7. The assay is described as above. The settings on record: P. falciparum in erythrocytes, SYBR Green DNA, 72 h; series mostly up to 28.7 µM. In outline: as §1
Another assay deals with C2A. Described as above. The settings on record: P. falciparum in erythrocytes, SYBR Green DNA, 72 h; series mostly up to 28.7 µM. An outline of the steps: as §1
In the next assay the test system is CP211. The assay is described as above. To be noted: P. falciparum in erythrocytes, SYBR Green DNA, 72 h; series mostly up to 28.7 µM. In outline:
as §1

A further assay concerns CP217. The assay is described as above. To be noted: P. falciparum in erythrocytes, SYBR Green DNA, 72 h; series mostly up to 28.7 µM. An outline of the steps:
as §1

For the next assay, the system named is CP252. The assay is described as above. To be noted: P. falciparum in erythrocytes, SYBR Green DNA, 72 h; series mostly up to 12.8 µM. An outline of the steps: as §1
The next assay relates to CP262. Described as above. To be noted: P. falciparum in erythrocytes, SYBR Green DNA, 72 h; series mostly up to 28.7 µM. An outline of the steps: as §1
For a further assay, the system named is CP286. The description is as above. To be noted: P. falciparum in erythrocytes, SYBR Green DNA, 72 h; series mostly up to 28.7 µM. In outline:
as §1

The next assay concerns ECU. The description is as above. To be noted: P. falciparum in erythrocytes, SYBR Green DNA, 72 h; series mostly up to 28.7 µM. In outline:
as §1

The mark [13] stands for this setting: measured here: cell count channel max response.
[14] abbreviates: measured here: lipid channel max response.

SMILES strings stand for the structures. Several values for one entry are separate records, joined by “and”; a condition that tells them apart may be missing. Identical values can stand only once. Records with an inconclusive call do not appear. Activity calls are given as the source filed them. Unless noted, the call rests on the fitted dose curve; in most records, active means well fitted curve in either direction with a large enough effect (not every such curve was filed as active); inconclusive means small, poorly fitted or top-dose-only effect, or another doubt; inactive means flat fitted curve, though single readings scatter.

Sequence of 3',5'-cyclic-AMP phosphodiesterase 4B (Homo sapiens) (Q07343 whole entry, looked up): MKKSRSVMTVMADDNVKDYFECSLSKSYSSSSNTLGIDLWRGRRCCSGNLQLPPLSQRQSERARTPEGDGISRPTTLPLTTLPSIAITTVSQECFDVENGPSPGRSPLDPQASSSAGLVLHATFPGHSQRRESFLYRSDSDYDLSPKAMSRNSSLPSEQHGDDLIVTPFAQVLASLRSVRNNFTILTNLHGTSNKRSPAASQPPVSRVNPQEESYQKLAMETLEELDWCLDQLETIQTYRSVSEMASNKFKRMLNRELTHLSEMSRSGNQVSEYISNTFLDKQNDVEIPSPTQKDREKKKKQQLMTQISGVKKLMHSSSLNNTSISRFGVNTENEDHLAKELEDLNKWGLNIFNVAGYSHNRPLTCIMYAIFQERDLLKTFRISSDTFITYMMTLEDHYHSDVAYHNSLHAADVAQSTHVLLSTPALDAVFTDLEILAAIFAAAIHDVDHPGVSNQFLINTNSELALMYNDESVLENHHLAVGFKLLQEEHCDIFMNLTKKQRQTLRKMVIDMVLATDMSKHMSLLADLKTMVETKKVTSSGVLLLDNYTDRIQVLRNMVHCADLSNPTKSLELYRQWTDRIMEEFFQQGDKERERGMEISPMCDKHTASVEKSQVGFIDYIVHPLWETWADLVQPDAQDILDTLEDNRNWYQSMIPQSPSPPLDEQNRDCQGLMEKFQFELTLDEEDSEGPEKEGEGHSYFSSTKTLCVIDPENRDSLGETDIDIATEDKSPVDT
Sequence of Cytochrome P450 1A2 (Homo sapiens) (P05177 whole entry, looked up): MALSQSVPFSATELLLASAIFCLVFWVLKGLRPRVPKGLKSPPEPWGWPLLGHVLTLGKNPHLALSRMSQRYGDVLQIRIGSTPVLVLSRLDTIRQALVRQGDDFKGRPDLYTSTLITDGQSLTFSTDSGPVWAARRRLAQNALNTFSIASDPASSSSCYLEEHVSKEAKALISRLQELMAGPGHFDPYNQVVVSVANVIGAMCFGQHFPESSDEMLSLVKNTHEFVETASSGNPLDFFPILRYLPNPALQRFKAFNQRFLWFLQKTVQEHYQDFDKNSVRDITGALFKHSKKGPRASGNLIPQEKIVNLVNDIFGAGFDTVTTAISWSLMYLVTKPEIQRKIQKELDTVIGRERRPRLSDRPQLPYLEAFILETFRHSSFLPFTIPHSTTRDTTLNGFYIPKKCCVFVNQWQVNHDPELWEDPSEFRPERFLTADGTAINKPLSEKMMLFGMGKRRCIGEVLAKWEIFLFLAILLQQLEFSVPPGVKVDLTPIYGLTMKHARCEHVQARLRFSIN
Sequence of Ubiquitin carboxyl-terminal hydrolase 1 (Homo sapiens) (O94782 whole entry, looked up): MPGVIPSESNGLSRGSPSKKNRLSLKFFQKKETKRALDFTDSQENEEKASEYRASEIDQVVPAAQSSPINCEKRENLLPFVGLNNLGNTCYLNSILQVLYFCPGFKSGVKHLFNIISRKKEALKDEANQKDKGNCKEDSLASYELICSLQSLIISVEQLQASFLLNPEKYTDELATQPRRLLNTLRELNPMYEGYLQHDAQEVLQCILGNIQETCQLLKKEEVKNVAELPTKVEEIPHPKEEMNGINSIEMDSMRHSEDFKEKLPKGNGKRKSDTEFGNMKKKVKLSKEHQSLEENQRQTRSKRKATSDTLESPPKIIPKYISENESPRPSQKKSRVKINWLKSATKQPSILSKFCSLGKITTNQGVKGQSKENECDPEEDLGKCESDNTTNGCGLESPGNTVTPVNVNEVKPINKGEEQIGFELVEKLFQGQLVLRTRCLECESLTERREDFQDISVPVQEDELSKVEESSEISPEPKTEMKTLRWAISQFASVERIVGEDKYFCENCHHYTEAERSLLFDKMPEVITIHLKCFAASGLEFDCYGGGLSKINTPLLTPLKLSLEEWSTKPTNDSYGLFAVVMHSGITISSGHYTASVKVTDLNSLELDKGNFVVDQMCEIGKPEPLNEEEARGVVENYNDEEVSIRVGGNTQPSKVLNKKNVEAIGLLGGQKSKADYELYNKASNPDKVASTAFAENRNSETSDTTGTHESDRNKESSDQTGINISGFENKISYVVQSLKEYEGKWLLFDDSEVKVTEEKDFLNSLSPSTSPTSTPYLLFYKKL
Sequence of Luciferin 4-monooxygenase (Photinus pyralis) (P08659 whole entry, looked up): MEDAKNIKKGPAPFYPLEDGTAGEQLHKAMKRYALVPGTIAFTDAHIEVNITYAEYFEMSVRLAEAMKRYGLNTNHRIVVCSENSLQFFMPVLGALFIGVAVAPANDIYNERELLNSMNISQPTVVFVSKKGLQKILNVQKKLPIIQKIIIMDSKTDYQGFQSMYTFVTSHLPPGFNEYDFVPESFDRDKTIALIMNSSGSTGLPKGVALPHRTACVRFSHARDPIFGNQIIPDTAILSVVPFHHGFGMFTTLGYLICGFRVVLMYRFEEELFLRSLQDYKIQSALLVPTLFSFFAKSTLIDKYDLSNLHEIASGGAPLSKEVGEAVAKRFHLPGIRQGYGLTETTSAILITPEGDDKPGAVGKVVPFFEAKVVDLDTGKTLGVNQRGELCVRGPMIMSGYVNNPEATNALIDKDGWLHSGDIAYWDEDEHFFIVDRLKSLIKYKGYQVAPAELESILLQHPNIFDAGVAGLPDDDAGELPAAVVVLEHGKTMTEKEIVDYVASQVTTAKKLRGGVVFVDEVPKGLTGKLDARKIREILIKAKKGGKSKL

For the compound `c1cnc(N2CC3(CCNCC3)C2)nc1`, the compound was called inactive in assay [1], in assay [2] and in assay [4]. Besides, the Potency in assay [3] is > 46 µM (inactive). Further, the Potency result in assay [5] was “inactive”. In assay [6] (at 57.5 µM (top of the series)), the activity change, negative = inhibition was 1.55% (inactive). The max response in [6] (setting [13]) is 11.6%; in assay [6] (setting [14]), 15.7%.

In the case of `N#Cc1ccc(CN2CC3(CCNCC3)C2)cc1`, the result in assay [1], in assay [2] and in assay [4] was inactive. The activity change, negative = inhibition is -23.5% (inactive) in assay [7] (at 7.69 µM (top of the series)) and -3.34% (inactive) in assay [6] (at 57.5 µM (top of the series)). The Potency in [3] is > 46 µM (inactive). Also, in assay [5], the Potency result was “inactive”. In addition, the values for the max response in assay [6] (setting [13]) and in [6] (setting [14]) were -8.82% and -10.3%, respectively.

Regarding `CN1C(=O)CCS(=O)(=O)[C@@H]1c1ccc(Cl)cc1`, the compound was classed as inactive in assay [1], in assay [2] and in assay [4]. For the same compound, the Potency entry in [8], in assay [5] and in [10] was “inactive” throughout. For the same compound, the activity change, negative = inhibition in [7] (at 17.2 µM (top of the series)) is 1.85% (inactive); in [6] (at 25.7 µM (top of the series)), -0.668% (inactive). The Potency in [9] and in assay [3] was > 20.6 µM (inactive) in each case. The max response in assay [6] (setting [13]) was -4.45%; in assay [6] (setting [14]), -4.68%.

Turning to `Cc1nc2cnc(N3CCNCC3)nc2n(C)c1=O`, the call in [1], in assay [2] and in [4] was inactive. In assay [3], the Potency is > 46 µM (inactive). The Potency result in assay [5] was “inactive”. Besides, the activity change, negative = inhibition in assay [6] (at 57.5 µM (top of the series)) is 5.19% (inactive). The max response in assay [6] (setting [13]) was 18.7%; in assay [6] (setting [14]), 25.8%.

For the compound `C#CCN(C)[C@@H](C)Cc1ccccc1`, the result in [1] and in [4] was inactive. In addition, the Potency in [8] is 25.1 µM (active) and 10 µM (active); in assay [9] it was > 46 µM (inactive) and > 20.6 µM (inactive); in [3] it was > 46 µM (inactive) and > 20.6 µM (inactive). Besides, the values for the activity change, negative = inhibition in assay [7] (at 17.2 µM (top of the series)), in assay [7] (at 38 µM (top of the series)) and in assay [6] (at 25.7 µM (top of the series)) were -14.3% (inactive), -2.85% (inactive) and -2.3% (inactive), respectively. The Potency result (in assay [5]; in [11]; in the assay with 3D7; with C2A; with CP211; with CP217) was “inactive” each time. Besides, the Potency result in the assay with CP252, with CP262, in the assay with CP286 and with ECU was “inactive” in each case. The max response in assay [6] (setting [13]) was 2.02%; in [6] (setting [14]) it was -0.249%. Further, the activity, negative = inhibition in assay [12] (parasite line A) was -9.65% (inactive); in assay [12] (parasite line B) it was 13.3% (inactive).

Take `N#Cc1ccc(CN2CC[C@@]3(CCCNC3)C2)cc1`: the compound was called inactive in assay [1] and in assay [4]. In addition, the activity change, negative = inhibition in assay [7] (at 7.69 µM (top of the series)) was -7.45% (inactive); in [6] (at 57.5 µM (top of the series)) it was 2.19% (inactive). For the same compound, the Potency in assay [3] is > 46 µM (inactive). Further, the Potency result in assay [5] was “inactive”. Further, the figures for the max response in assay [6] (setting [13]) and in assay [6] (setting [14]) were 16.6% and 21.9%, respectively.

Turning to `O=C(c1csnn1)N1CCC[C@@]2(CCN(Cc3ccncc3)C2)C1`, the compound was called inactive in [1], in assay [2] and in [4]. In addition, the activity change, negative = inhibition in [7] (at 7.69 µM (top of the series)) was -2.7% (inactive); in assay [6] (at 57.5 µM (top of the series)), 4.95% (inactive). In [3], the Potency was > 46 µM (inactive). In addition, the Potency entry in assay [5] is “inactive”. Moreover, the values for the max response in [6] (setting [13]) and in assay [6] (setting [14]) were 21.7% and 28.5%, respectively.

Source of the values: PubChem BioAssay (NCATS).
